Source: PubChem BioAssay (NCATS)
Values joined by “and” are separate entries in the source; they are usually repeats but may differ in a detail not shown here. Equal entries are not always repeated. Records with an inconclusive call do not appear. Active and inactive are the calls of the source. The call rests on the fitted dose curve; in most records, active means well fitted inhibition curve with a large enough effect; inconclusive means small, poorly fitted or top-dose-only effect; inactive means flat fitted curve, though single readings scatter.

Test system: ICS
Assay: qHTS profiling for inhibitors of Plasmodium falciparum proliferation (AID 504749); further: nearly all actives have a fitted effect of over 60% in size;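 on activity, negative = inhibition: 0% = DMSO vehicle and full inhibition = artemisinin control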
Conditions: P. falciparum in erythrocytes, SYBR Green DNA, 72 h; series mostly up to 28.7 µM; activity, negative = inhibition: at the top concentration
In short: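 P. falciparum-infected erythrocytes (0.3% parasitemia, 2.5% hematocrit) incubated with compound 72 h at 37 C, 5% CO2. Parasite DNA detected by SYBR Green after lysis, overnight at room temperature; normalised to 0.29 uM artemisinin and DMSO.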
Potency means the concentration at half of the fitted maximal effect.

| SMILES | activity, negative = inhibition | Potency |
| --- | --- | --- |
| COc1ccc(OC)c(C(O)C(C)N)c1 (stereo not given) | -13.9% (inactive) | – |
| CCON=O | -11% (inactive) | – |
| CCCCCl | 9.83% (inactive) | – |
| COC([CH2][Hg])CNC(=O)c1ccccc1OCC(=O)O (stereo not given) | -3.59% (inactive) | – |
| CC(C)(O)C1C2OC(=O)C1C1(O)CC3OC34C(=O)OC2C14C (stereo not given) | -13.5% (inactive) | – |
| C[CH2][Hg][S]c1ccccc1C(=O)O | – | 1.26 µM (active) |
| O=C1C2CC=CCC2C(=O)N1SC(Cl)(Cl)Cl (stereo not given) | -23.7% (inactive) | – |
| N#CN | 5.43% (inactive) | – |
| O=C1CCCCC1CN1CCCCC1 (stereo not given) | 2.69% (inactive) | – |
| CN1C2CCC1CC(OC(c1ccccc1)c1ccc(Cl)cc1)C2 (stereo not given) | – | 3.55 µM (active) |
| COC1=CC=C2[C@H]3Cc4ccc(OC)c5c4[C@@]2(CCN3C)[C@H]1O5 | -22.8% [at 12.8 µM] (inactive) | – |
| S=C=S | 5.06% (inactive) | – |
| O=[N+]([O-])C(Br)(CO)CO | -13.6% (inactive) | – |
| COc1ccc2c3c1O[C@H]1C(=O)CC[C@H]4[C@@H](C2)N(C)CC[C@]314 | 9.41% (inactive) | – |
| CC(=O)O[C@H]1CC[C@H]2[C@@H]3CCC4=CC(=O)CCC4=C3C=C[C@]12C | -3.96% (inactive) | – |
| O=C1CCO1 | -0.128% (inactive) | – |
| O=C(CS(=O)C(c1ccccc1)c1ccccc1)NO (stereo not given) | -23.9% (inactive) | – |
| C=CCN1CC[C@]23c4c5ccc(O)c4O[C@H]2[C@@H](O)C=C[C@H]3[C@H]1C5 | 1.35% (inactive) | – |

| SMILES | activity, negative = inhibition | Potency |
| --- | --- | --- |
| C/C(=C\c1csc(C)n1)[C@@H]1C[C@@H]2O[C@]2(C)CCC[C@H](C)[C@H](O)[C@@H](C)C(=O)C(C)(C)[C@@H](O)CC(=O)O1 | – | 0.0018 µM (active) |
| CCC(N)Cc1c[nH]c2ccccc12 (stereo not given) | -2.15% (inactive) | – |
| C#CC(C)(O)CC (stereo not given) | 0.541% (inactive) | – |
| CCCCNCC(O)c1ccc(O)cc1 (stereo not given) | 7.77% (inactive) | – |
| O[C@H]1[C@H]2[C@H](O)CCCN2C[C@H]1O | 5.09% (inactive) | – |
| C=CCN1CCC23c4c5ccc(O)c4O[C@H]2C(=O)CC[C@@]3(O)C1C5 (stereo not given in full) | -4.65% (inactive) | – |
| CC(=O)OO | 12.4% (inactive) | – |
| [N-]=[N+]=CC(=O)OCC(N)C(=O)O (stereo not given) | 1.72% (inactive) | – |
| CC(C)CCON=O | 1.11% (inactive) | – |
| CC(C)(C)c1cc(O)ccc1O | – | 3.16 µM (active) and 2 µM (active) |
| C[N+]1(C)CCCCC1COC(=O)C(O)(c1ccccc1)c1ccccc1 (stereo not given) | -15.1% (inactive) | – |
| CCC1(c2ccccc2)C(=O)NC(=O)NC1=O | 2.26% (inactive) | – |
| C[N+]1(C)C2CCC1CC(OC(=O)c1c[nH]c3ccccc13)C2 (stereo not given) | -14.3% (inactive) | – |
| O=S(=O)(O)c1cc(O)ccc1O | 12.9% [at 12.8 µM] (inactive) | – |
| FC(F)OC(F)(F)C(F)Cl (stereo not given) | 1.4% (inactive) | – |
| CNC1(c2ccccc2Cl)CCCCC1=O (stereo not given) | – | inactive |
| c1ccc2sc(SNC3CCCCC3)nc2c1 | 2.89% (inactive) | – |
